# Assay results taken from the supplement of paper PMC13380429.
# Legend:
# [1] = test system: Vero E6 infected with SARS-CoV-2; assay: morphology score (similarity to uninfected cells); higher = more like uninfected cells; details: 24 h
# [2] = test system: Vero E6 infected with SARS-CoV-2; assay: SARS-CoV-2 infection rate relative to infected DMSO; higher = more infection, active = 60 or less; details: 24 h
Structure (SMILES),morphology score [1],SARS-CoV-2 infection rate [2]
Cn1cnc2c(NCc3ccccc3)nc(NCCO)nc21 [olomoucine] (10 µM),0.0162,98.5% (inactive)
O=C(Nc1c(-c2cccs2)nc2ccccn12)c1ccc(Cl)cc1 (10 µM),0.204,84% (inactive)
O=C(O)Cc1cccnc1C(=O)O [homoquinolinic-acid] (10 µM),0.0575,102% (inactive)
S=C=Nc1ccc(N=C=S)cc1 [bitoscanate] (10 µM),-0.0255,106% (inactive)
CC(C)Cc1ccc([C@@H](C)C(=O)NS(C)(=O)=O)cc1 [reparixin] (10 µM),0.135,100% (inactive)
Nc1ccc(/N=N/c2ccccc2)c(N)n1 [phenazopyridine] (10 µM),0.34,87.5% (inactive)
O=c1ccc2ccccc2o1 [coumarin] (10 µM),0.114,89.5% (inactive)
NC(=O)C1=CN([C@@H]2O[C@H](COP(=O)(O)OP(=O)(O)OC[C@H]3O[C@@H](n4cnc5c(N)ncnc54)[C@H](OP(=O)(O)O)[C@@H]3O)[C@@H](O)[C@H]2O)C=CC1 (10 µM),-0.0816,106% (inactive)
CCCCNc1c(C(=O)OCC)c(C)nc2c1cnn2CC [tracazolate] (10 µM),0.174,92.5% (inactive)
CC[C@H](C)C(=O)O[C@H]1C[C@@H](C)C=C2C=C[C@H](C)[C@H](CC[C@@H]3C[C@@H](O)CC(=O)O3)[C@H]21 [lovastatin] (10 µM),0.0359,110% (inactive)
O=Nc1c(-c2c(O)[nH]c3cc(Br)ccc23)[nH]c2ccccc12 [GSK-3-inhibitor-IX] (0.833333 µM),-0.0517,67% (inactive)
C=C1c2cccc(O)c2C(=O)C2=C(O)[C@]3(O)C(=O)C(C(N)=O)=C(O)[C@@H](N(C)C)[C@@H]3[C@@H](O)[C@H]12 [methacycline] (0.833333 µM),0.0945,103% (inactive)
CN1CCC(=C2c3ccccc3CCn3c(C=O)cnc32)CC1 [alcaftadine] (10 µM),0.0541,93.5% (inactive)
O=C(NCc1ccc(OC(F)(F)F)cc1)C1c2ccccc2C(=O)N1C1CCOCC1 (stereo not given) (10 µM),-0.0695,105% (inactive)
Clc1ccc2c(c1)N=C(N1CCNCC1)c1ccccc1N2 [desmethylclozapine] (10 µM),0.467,53.5% (active)
CC(C)(O)CC(=O)O [beta-hydroxy-beta-methylbutyrate] (10 µM),0.0168,105% (inactive)
Nc1nc(OCc2cc(Br)cs2)c2[nH]cnc2n1 [lomeguatrib] (10 µM),0.19,104% (inactive)
Cc1cc(-c2nc3cc(F)ccc3s2)ccc1NC(=O)[C@@H](N)CCCCN [phortress] (10 µM),-0.32,120% (inactive)
C=CCN1C[C@H](C)N([C@H](c2ccc(C(=O)N(CC)CC)cc2)c2cccc(O)c2)C[C@H]1C (10 µM),0.1,105% (inactive)
CC1(C)CC[C@]2(C(=O)O)CC[C@]3(C)C(=CC[C@@H]4[C@@]5(C)CC[C@H](O)C(C)(C)[C@@H]5CC[C@]43C)[C@@H]2C1 [oleanolic-acid] (10 µM),0.0528,110% (inactive)
C=C1CC[C@@H]2[C@](C)(CO)[C@H](O)CC[C@@]2(C)[C@@H]1C/C=C1/C(=O)OC[C@H]1O [andrographolide] (0.833333 µM),0.123,106% (inactive)
O=C(N/N=C/c1ccc(O)c(O)c1)c1cc2ccccc2cc1O [dynasore] (10 µM),-0.107,108% (inactive)
O=C(O)[C@H](Cc1ccccc1)NCc1ccc(Cl)cc1 (10 µM),0.0118,102% (inactive)
O=C(O)CCCCC(CCSCc1ccccc1)SCc1ccccc1 (stereo not given) (10 µM),0.195,104% (inactive)
CC1(C)CCC[C@]2(C)[C@H]3CC(=O)O[C@]3(C)CC[C@@H]12 [Sclareolide (Norambreinolide)] (10 µM),0.184,106% (inactive)
CC(C)=CCC/C(C)=C/CC/C(C)=C/CSc1ccccc1C(N)=O [farnesyl-thiosalicylic-acid-amide] (10 µM),0.012,110% (inactive)
CCc1c(O)cc(O)c(C(=O)c2ccc(OCCN3CCOCC3)c(OC)c2)c1CC(=O)N(CCOC)CCOC (10 µM),-0.0338,102% (inactive)
C#Cc1cccc2c1c(C(=O)c1ccc(Cn3c(C)nc4cnccc43)c(F)c1)cn2C(=O)N(C)C (10 µM),0.159,106% (inactive)
CN1CCN(CCCCN2C(=O)CN(/N=C/c3ccc(-c4ccc(Cl)cc4)o3)C2=O)CC1 [azimilide] (10 µM),0.0199,102% (inactive)
CN1c2c([nH]c(N)nc2=O)NC[C@@H]1CNc1ccc(C(=O)N[C@@H](CCC(=O)O)C(=O)O)cc1 [metafolin] (10 µM),0.0144,115% (inactive)
